Source: PubChem BioAssay (National Center for Advancing Translational Sciences (NCATS))
Pin1 inhibitor: blocks the human prolyl isomerase Pin1; actives 0.009% (n = 390,000); AID 504891; Pin1 FP peptide displacement, HiFluor488, 10 min; Potency, µM (top dose mostly 115 µM), inactives show at the top dose activity, negative = inhibition, actives largely listed as inhibitors; Q13526; active = well fitted inhibition curve with a large enough effect in the polarisation, with a control signal flat, not every such curve was filed as active; inconclusive = small, poorly fitted or top-dose-only effect, or effect the other way, or a change in a side signal; inactive = no such curve, though single readings can be large or run the other way; the % refers to the polarisation; also: potency is read from the fitted curve at half-maximal effect
Target sequence (Q13526 whole entry, looked up): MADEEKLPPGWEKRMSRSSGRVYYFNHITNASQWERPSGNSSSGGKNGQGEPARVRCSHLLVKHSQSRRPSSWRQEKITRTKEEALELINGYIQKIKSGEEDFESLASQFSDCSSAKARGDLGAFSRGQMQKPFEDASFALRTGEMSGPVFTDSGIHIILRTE
PI5P4Ka inh: blocks human PI5P4K alpha kinase activity | PI5P4Kalpha enzyme, ADP-Glo luminescence, 60 min; hits give low values | max response, % | actives 1.2% (n = 330,000) | AID 652105; active = max response of -50% or lower; inconclusive = between -30% and -50%; inactive = -30% or higher; also: value at the top dose of about 77 µM
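Enzyme plus substrate dispensed, test compounds pinned in, then ATP (5 microM final) added. After 60 min at RT, ADP-Glo reagent 1 for 45 min and reagent 2 for 30 min preceded luminescence imaging.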
PI4K2A inh: PI4K2A (human) kinase inhibition | AID 1346378 | activity change, negative = inhibition, % at 76.9 µM | purified PI4K2A, ADP-Glo luminescence, 1 h; hits give low values | actives 0.13% (n = 420,000); in the data active = activity change below about -50%; inconclusive = mostly about -30% to -49%;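 also: -100% = wells without enzyme as full effect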
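PI4K2A activity was measured by ADP-Glo luminescence: enzyme (4 ug/mL stock) and phosphatidylinositol (1.2 mM stock) in Tris pH 7.5/MgCl2/EGTA/Triton X-100 buffer were reacted with ATP (300 microM stock) for one hour at ambient temperature.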
Tb PGK inh: blocks T. brucei phosphoglycerate kinase; P07378; PGK/GAPDH coupled, Kinase-Glo luminescence, 60 min; Potency, µM (doses to about 57.5 µM), without a hit: at the top dose activity change, negative = inhibition, most hits filed as inhibitors; actives 0.043% (n = 380,000); AID 602233; active = well fitted inhibition curve with a large enough effect; inconclusive = small, poorly fitted or top-dose-only effect; inactive = no such curve, though single readings can be large or run the other way; also: potency is read from the fitted curve at half-maximal effect; nearly all actives have a fitted effect of over 60% in size
Target sequence (P07378 whole entry, looked up): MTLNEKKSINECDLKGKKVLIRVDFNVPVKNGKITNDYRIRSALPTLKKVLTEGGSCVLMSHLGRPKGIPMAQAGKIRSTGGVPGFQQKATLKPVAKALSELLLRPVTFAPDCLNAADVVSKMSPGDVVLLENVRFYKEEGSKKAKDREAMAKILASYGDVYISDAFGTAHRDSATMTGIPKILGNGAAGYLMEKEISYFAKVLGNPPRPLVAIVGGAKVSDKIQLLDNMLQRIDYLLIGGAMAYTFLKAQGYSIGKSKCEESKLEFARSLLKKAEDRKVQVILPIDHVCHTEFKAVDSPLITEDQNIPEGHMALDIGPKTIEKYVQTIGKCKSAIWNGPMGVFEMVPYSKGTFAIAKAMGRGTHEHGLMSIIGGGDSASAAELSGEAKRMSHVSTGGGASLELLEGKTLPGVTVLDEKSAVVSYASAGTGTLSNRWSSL
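Recombinant glycosomal PGK reaction used 1,3-bisphosphoglycerate generated in-well by GAPDH (100nM final) in 100mM TEA pH 7.6, 5mM MgCl2, 0.01% Tween-20. After 60 minutes at room temperature, ATP was read by Kinase-Glo Plus luminescence end-point.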
Numbers without * were called inactive. The sample as a whole holds a higher share of hits than the screen did. Unless noted, % is scaled to controls: 0 for no effect and ±100 for the full control effect.

Results for O=C1c2cccc3c([N+](=O)[O-])c(O)cc(c23)C(=O)N1Nc1ccccc1 ?
Pin1 inhibitor: inconclusive; PI5P4Ka inh: -61*; PI4K2A inh: 1; Tb PGK inh: -10%

Results for O=C(Nc1ccccc1-c1ccccc1)c1ccccc1 ?
Pin1 inhibitor: -5%; PI5P4Ka inh: 2; PI4K2A inh: -3; Tb PGK inh: -1%

How did Cn1ccsc1=NC(=O)c1ccc([N+](=O)[O-])o1 do in these assays?
Pin1 inhibitor: inconclusive; PI5P4Ka inh: -60*; PI4K2A inh: -10; Tb PGK inh: -10%

How did CC(C)Oc1cccc(-c2n[nH]c(=S)n2N=Cc2cccc([N+](=O)[O-])c2)c1 do in these assays?
PI4K2A inh: 7

How did O=C(Nc1ccc(C(=O)N2CCCC2)cc1)c1ccccc1F do in these assays?
Pin1 inhibitor: -3%; PI4K2A inh: -70*; Tb PGK inh: inconclusive

What do the screens show for `CCOC(=O)c1nn(-c2ccccc2C)c(=O)c2c(N)scc12`?
Pin1 inhibitor: 1%; PI5P4Ka inh: inconclusive; PI4K2A inh: -17; Tb PGK inh: -6%

Results for CCOC(=O)C1=C(O)c2ccccc2C(=O)/C1=C\c1ccc(C)cc1 ?
Pin1 inhibitor: -10%; PI5P4Ka inh: -56*; PI4K2A inh: 1; Tb PGK inh: 0%

How did O=C(NNc1nc2ccccc2s1)c1ccc(F)cc1 do in these assays?
Pin1 inhibitor: 6%; PI5P4Ka inh: 4; PI4K2A inh: 3; Tb PGK inh: -9%

What do the screens show for `O=C(O)c1ccccc1/C=N/NC(=O)c1cc(-c2ccco2)nc2ccccc12`?
Pin1 inhibitor: inconclusive; PI5P4Ka inh: -94*; PI4K2A inh: -21; Tb PGK inh: inconclusive

How did Nc1cc(C(F)(F)F)ccc1S(=O)(=O)Nc1cccc2c1NCCC2 do in these assays?
Pin1 inhibitor: -8%

Results for COc1ccc(C2Nc3ccccc3C(=O)N2CCc2ccc(Cl)cc2Cl)cc1COc1ccc(NC(C)=O)cc1 (centres undefined) ?
Pin1 inhibitor: -5%

How did O=C(O)c1cc(N/N=C/c2ccc3c(c2)OCO3)ccc1Cl do in these assays?
Pin1 inhibitor: -12%; PI5P4Ka inh: -53*; PI4K2A inh: -12; Tb PGK inh: -8%

What do the screens show for `Nn1c(Nc2ccccc2)nc2sc3c(c2c1=O)CCC3`?
Pin1 inhibitor: 11%; PI5P4Ka inh: -13; PI4K2A inh: 3; Tb PGK inh: 0%

How did C/C(=N\NC(=O)c1ccc(NS(=O)(=O)c2cccs2)cc1)c1ccc(Cl)cc1 do in these assays?
Pin1 inhibitor: -4%; PI5P4Ka inh: -59*; PI4K2A inh: 0; Tb PGK inh: -4%

How did CSc1nc(O)c(C(c2ccc(F)cc2)c2c(O)nc(SC)[nH]c2=O)c(=O)[nH]1 do in these assays?
Pin1 inhibitor: 1%; PI5P4Ka inh: -14; PI4K2A inh: 1; Tb PGK inh: -6%

How did Cc1cccc(Cc2cnc(N3C(=N)SC(c4ccccc4)C3=O)s2)c1 (centres undefined) do in these assays?
Pin1 inhibitor: -1%; PI5P4Ka inh: -55*; PI4K2A inh: 2; Tb PGK inh: -4%

How did O=C(NC(NC(=S)Nc1ccccc1C(=O)O)C(Cl)(Cl)Cl)c1ccco1 (centres undefined) do in these assays?
Pin1 inhibitor: -14%; PI5P4Ka inh: -21; PI4K2A inh: 1; Tb PGK inh: -3%

Results for CC(=O)c1ccc(NC(=O)c2nc(-c3ccccc3)n(-c3ccc(C)cc3)n2)cc1 ?
Pin1 inhibitor: -5%; PI4K2A inh: 9; Tb PGK inh: inactive

How did COc1ccc(NC(=O)N2CCc3ccccc32)cc1 do in these assays?
Pin1 inhibitor: -2%; PI5P4Ka inh: inconclusive; PI4K2A inh: -54*; Tb PGK inh: inconclusive

Results for CCOC(=O)C1=C(C)N(C[C@@H]2CC[C@@H](Cc3ccc(-c4ccccc4)cc3)O2)C(=O)NC1c1ccc(SCc2ccco2)c([N+](=O)[O-])c1 (some centres undefined) ?
Pin1 inhibitor: inconclusive; PI5P4Ka inh: -70*; PI4K2A inh: -17; Tb PGK inh: -9%

What do the screens show for `O=C(NC(=S)Nn1cnnc1)c1ccccc1Cl`?
Pin1 inhibitor: 4%; PI5P4Ka inh: -7; PI4K2A inh: -3; Tb PGK inh: -4%

What do the screens show for `Cn1nnc(-c2ccc(OCc3ccccc3F)cc2)n1`?
Pin1 inhibitor: -2%; PI5P4Ka inh: 0; PI4K2A inh: -56*; Tb PGK inh: -13%

How did C[C@H]1O[C@H](O[C@H]2[C@H](O)[C@@H](O)[C@@H](O[C@H]3[C@H](O)[C@@H](O)[C@H](O)O[C@@H]3CO)O[C@@H]2CO)[C@H](O)[C@@H](O)[C@@H]1N[C@H]1C=C(CO)[C@@H](O)[C@H](O)[C@H]1O do in these assays?
PI4K2A inh: 2

What do the screens show for `O=C(Cc1ccc(S(=O)(=O)N2CCOCC2)s1)Nc1ccc2c(c1)CCC2`?
Pin1 inhibitor: 7%; PI5P4Ka inh: -7; PI4K2A inh: -2; Tb PGK inh: -3%

What do the screens show for `Cc1ccc2nc(NC(=O)c3ccc(N4C(=O)CCC4=O)cc3)sc2c1`?
Pin1 inhibitor: 0%; PI5P4Ka inh: -54*; PI4K2A inh: -7; Tb PGK inh: -6%

What do the screens show for `CC(C)(C)NC(=O)C(c1cccc2ccccc12)n1c(=O)c(-c2ccco2)nc2ccccc21` (centres undefined)?
PI5P4Ka inh: -61*; PI4K2A inh: -3

Results for Oc1[nH]c2ccccc2c1N=NC(=S)N1CCOCC1 ?
Pin1 inhibitor: 8%; PI5P4Ka inh: -28; PI4K2A inh: -3; Tb PGK inh: inactive

What do the screens show for `O=C(Cc1cc(=O)[nH][nH]1)N/N=C/C=C/c1ccccc1`?
Pin1 inhibitor: inconclusive; PI5P4Ka inh: -60*; PI4K2A inh: -26; Tb PGK inh: inactive

Results for O=C(N/N=C/c1cc(Br)c(Br)o1)c1ccc2c(c1)OCCO2 ?
Pin1 inhibitor: 30%; PI5P4Ka inh: -57*; PI4K2A inh: -13; Tb PGK inh: -8%

Results for CCOC(=O)N1CCc2c(sc(NC(=O)c3ccc(S(=O)(=O)N4CCCC4)cc3)c2C#N)C1 ?
Pin1 inhibitor: inconclusive; PI5P4Ka inh: -82*; PI4K2A inh: 4; Tb PGK inh: -2%

What do the screens show for `O=S(=O)(c1ccc2oc(=S)[nH]c2c1)N1CCOCC1`?
Pin1 inhibitor: -1%; PI5P4Ka inh: -69*; PI4K2A inh: -3; Tb PGK inh: -2%

Results for O=C1CCn2c1c(O)c1ccccc1c2=O ?
Pin1 inhibitor: inconclusive; PI5P4Ka inh: 9; PI4K2A inh: inconclusive; Tb PGK inh: -8%

What do the screens show for `CC1=NN(c2ccccc2)C(=O)C1/C=C1\NC(=S)NC1=O` (centres undefined)?
Pin1 inhibitor: 30%; PI5P4Ka inh: -74*; PI4K2A inh: -12; Tb PGK inh: -9%

Results for COc1ccc(N2CSC3=C(C#N)C(c4cc(OC)ccc4OC)CC(=O)N3C2)c(OC)c1 (centres undefined) ?
Pin1 inhibitor: 51%; PI5P4Ka inh: -85*; PI4K2A inh: -27; Tb PGK inh: -2%

Results for O=C1ON=C(c2ccccc2)/C1=C/c1ccc(O)c(O)c1 ?
Pin1 inhibitor: -3%; PI5P4Ka inh: -59*; PI4K2A inh: -4; Tb PGK inh: -3%

Results for CC(C)c1ccc(Oc2cccc3c2S(=O)(=O)N(C2CCCC2)CC(COCc2ccccc2)O3)cc1 (centres undefined) ?
Pin1 inhibitor: 15%; PI5P4Ka inh: 4; PI4K2A inh: 2; Tb PGK inh: -2%

How did COc1ccc(C2=NO[C@@](CC(=O)O)(C(=O)Nc3ccc4c(c3)OCCO4)C2)cc1 do in these assays?
Pin1 inhibitor: -6%; PI5P4Ka inh: 1; PI4K2A inh: -1; Tb PGK inh: -9%
